A selection: hits, their analogues and other compounds. The true share with any hit is near 3.3%.
TLR9-MyD88 block – inhibitors of TLR9-MyD88 association in cells, primary screen, cell-based, CHO, BLA complementation, fluorescence | Toll-like receptor 9 (Homo sapiens) + Myeloid differentiation primary response protein … | CCF4 FRET ratio | inhibition, % at 4.98 µM | actives 0.21% (n = 340,000) | AID 504734, 2011;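 active = inhibition above the mean over all tested compounds plus 3 SD, cut at about 21% in these data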
TLR4-MyD88 BLA – inhibitors of TLR4-MyD88 association in cells, primary screen, cell-based, HeLa CL3-4, BLA complementation, FRET ratio; Toll-like receptor 4 (Homo sapiens) + Myeloid differentiation primary response protein …; HeLa CL3-4 TLR4/MyD88 BLA complementation; inhibition, % at 8.4 µM; actives 0.18% (n = 200,000); in the data active = inhibition above about 25%
rCAG binder – binders of r(CAG) RNA repeats, primary screen, biochemical, fluorescence | r(CAG) RNA repeat, TO-PRO-1 dye displacement fluorescence | inhibition, % at 3 µM | actives 1.3% (n = 370,000);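 active = inhibition above the plate cutoff, the mean of all test compounds on that plate plus 3 SD, cut at about 35% in these data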;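 note: higher means more dye released from RNA so lower well fluorescence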
ABHD5 PLIN5 PPI – ABHD5-PLIN5 interaction inhibitors, primary screen, cell lysate, split luciferase complementation, luminescence; Perilipin-5 (Homo sapiens) + 1-acylglycerol-3-phosphate O-acyltransferase ABHD5 (Homo …; Split G. princeps luciferase complementation, 4 h; actives 0.78% (n = 360,000); inhibition, % at 4 µM;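 active = inhibition above the mean inhibition across every tested compound plus 3 SD, cut at about 22% in these data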
NOD2 RIPK2 PPI – NOD2-RIPK2 binding disruptors in cells, primary screen, fluorescence, CHO cells, BLA complementation; CCF4 ratio; inhibition, % at 4.98 µM; actives 0.38% (n = 360,000); in the data active = inhibition above about 21%
PRMT1 inh – PRMT1 methyltransferase inhibitors, primary screen, biochemical, fluorescence polarization | Protein arginine N-methyltransferase 1 (Homo sapiens), Q99873 | recombinant PRMT1, activity-based probe fluorescence polarization | inhibition, % at 2.79 µM | actives 1.3% (n = 370,000);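 active = inhibition above about 21% made by adding two undisclosed values, limit read from the data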
TLR9-MyD88 conf – TLR9-MyD88 association inhibitors, retest, confirmation, cell-based, CHO, BLA complementation, fluorescence, triplicate; inhibition, % at 4.98 µM; actives 51% (n = 680); shares compounds with TLR9-MyD88 block; CCF4 FRET ratio; AID 540250, 2011;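 active = mean inhibition across three repeats above about 21% taken from the earlier screen, limit read from the data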;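 note: blue over green emission ratio reports constitutive TLR9 MyD88 association via BLA complementation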
Target sequence (Q9NR96 whole entry, looked up): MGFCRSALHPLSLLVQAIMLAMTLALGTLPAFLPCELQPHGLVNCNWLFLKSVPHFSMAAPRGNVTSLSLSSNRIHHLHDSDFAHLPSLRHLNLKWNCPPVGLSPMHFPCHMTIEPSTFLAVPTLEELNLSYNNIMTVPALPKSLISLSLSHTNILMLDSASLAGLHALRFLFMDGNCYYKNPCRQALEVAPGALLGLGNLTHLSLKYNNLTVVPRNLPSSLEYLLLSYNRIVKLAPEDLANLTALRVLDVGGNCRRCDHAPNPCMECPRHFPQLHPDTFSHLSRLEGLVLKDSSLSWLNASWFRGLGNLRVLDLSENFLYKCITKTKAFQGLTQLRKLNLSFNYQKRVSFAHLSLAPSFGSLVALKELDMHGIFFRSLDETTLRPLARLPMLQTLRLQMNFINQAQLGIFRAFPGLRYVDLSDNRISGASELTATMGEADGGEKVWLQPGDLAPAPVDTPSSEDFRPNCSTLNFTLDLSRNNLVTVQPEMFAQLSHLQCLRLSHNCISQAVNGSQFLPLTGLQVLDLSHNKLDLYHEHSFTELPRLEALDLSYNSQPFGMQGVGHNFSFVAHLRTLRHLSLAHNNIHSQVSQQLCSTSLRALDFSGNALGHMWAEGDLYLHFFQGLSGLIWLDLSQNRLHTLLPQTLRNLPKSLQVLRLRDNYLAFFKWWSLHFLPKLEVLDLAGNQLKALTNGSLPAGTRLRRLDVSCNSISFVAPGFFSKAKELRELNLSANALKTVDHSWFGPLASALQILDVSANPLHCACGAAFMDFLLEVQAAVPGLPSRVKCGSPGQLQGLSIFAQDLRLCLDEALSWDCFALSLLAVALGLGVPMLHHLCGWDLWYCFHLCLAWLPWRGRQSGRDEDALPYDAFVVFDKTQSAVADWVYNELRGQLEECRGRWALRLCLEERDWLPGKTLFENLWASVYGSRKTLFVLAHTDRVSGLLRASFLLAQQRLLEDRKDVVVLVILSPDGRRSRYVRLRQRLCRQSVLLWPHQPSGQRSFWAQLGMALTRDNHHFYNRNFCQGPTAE
BLA counter-1 – beta-lactamase reporter inhibitors in CHO cells, artefact control for TLR9-MyD88 binding inhibitor project, cell-based, fluorescence; shares compounds with TLR9-MyD88 block; CHO-BLA cells, CCF4 FRET ratio, BLA reporter; inhibition, % at 4.98 µM; actives 7% (n = 680); AID 540251, 2011;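 active = mean inhibition above a 50% cutoff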;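 note: counterscreen of TLR9-MyD88 hits on CMV-driven BLA in CHO-K1 cells; higher means less blue over green ratio so more BLA blockade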
TLR9 CHO tox – CHO cell viability loss – luminescence, single concentration, cytotoxicity control for TLR9-MyD88 binding inhibitor project; shares compounds with TLR9-MyD88 block; TLR9-MyD88 CHO cells cytotoxicity; inhibition, % at 4.98 µM; actives 39% (n = 680); AID 588336, 2011; in the data active = inhibition above about 11%
ABHD5 PLIN5 conf – ABHD5-PLIN5 interaction inhibitors, confirmation, biochemical, luminescence; shares compounds with ABHD5 PLIN5 PPI; inhibition, % at 4 µM; actives 67% (n = 2,200); in the data active = inhibition above about 23%
HNF4 counter – HNF4 dimerization inhibitors, counter-screen for ABHD5-PLIN5 interaction inhibitor project, biochemical, split-luciferase complementation, luminescence | actives 77% (n = 2,200) | shares compounds with ABHD5 PLIN5 PPI | inhibition, % at 4 µM | AID 651674, 2012;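 active = mean inhibition across replicate wells exceeding the computed hit threshold, cut at about 13% in these data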;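 note: light from luciferase halves that rejoin when HNF4 fusion proteins dimerize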
NOD2-RIPK2 conf – NOD2-RIPK2 binding disruptors, retest, confirmation, fluorescence, CHO cells, BLA complementation, triplicate; shares compounds with NOD2 RIPK2 PPI; CCF4 FRET; inhibition, % at 4.98 µM; actives 70% (n = 1,200); AID 624370, 2012;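 active = mean inhibition across replicates above a set limit taken from the earlier primary screen, cut at about 21% in these data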
BLA counter-2 – hits BLA reporter in NOD2-RIPK2 inhibitor counterscreen; shares compounds with NOD2 RIPK2 PPI; CHO BLA reporter, CCF4 FRET ratio; inhibition, % at 4.98 µM; actives 57% (n = 1,200); AID 624371;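 active = mean inhibition above the low-control mean inhibition plus three low-control SD, cut at about 11% in these data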
rCAG binder conf – small molecules binding CAG repeat RNA – biochemical, fluorescence, confirmation | shares compounds with rCAG binder | r(CAG) RNA repeat, TO-PRO-1 dye displacement fluorescence | inhibition, % at 3 µM | actives 70% (n = 4,300) | AID 652065, 2013;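 active = inhibition above a per-plate cutoff, the mean inhibition of sample wells plus 3 SD, cut at about 35% in these data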;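 note: loss of TO-PRO-1 fluorescence as compound displaces dye from 1x1 AA loop RNA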
DNA CAG counter – displacement of TO-PRO-1 from CAG DNA duplex, counter-screen for rCAG RNA repeat binder project, biochemical, fluorescence, TO-PRO-1 dye, d(CAG) DNA oligo; shares compounds with rCAG binder; d(CAG) DNA oligo TO-PRO-1 dye displacement; inhibition, % at 3 µM; actives 94% (n = 4,300); AID 652068, 2013;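 active = inhibition above its plate's cutoff, the mean test-well inhibition plus 3 SD, cut at about 4.8% in these data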;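 note: hits displace the dye from DNA and so lower well fluorescence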
DNA CAG DR – inhibitors of DNA CAG/GTC TO-PRO-1 complex, dose response, counter-screen for rCAG RNA repeat binder project, biochemical, fluorescence, TO-PRO-1 dye. shares compounds with rCAG binder. DNA CAG/GTC duplex TO-PRO-1 dye displacement fluorescence. IC50, µM. actives 20% (n = 250). AID 686960, 2013; in the data active = IC50 below about 10 µM
PRMT1 inh conf – PRMT1 methyltransferase inhibitors, confirmation, biochemical, fluorescence polarization, triplicate; shares compounds with PRMT1 inh; AID 687036, 2013; recombinant His-PRMT1, activity-based probe fluorescence polarization; inhibition, % at 2.79 µM; actives 42% (n = 3,300);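 active = mean inhibition across replicates above the hit cutoff derived for the earlier primary screen, cut at about 22% in these data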
Hits are given with their value.

For Oc1ccc2nnc3c(Br)cnn3c2c1 the results were TLR9-MyD88 block 32, rCAG binder inactive, ABHD5 PLIN5 PPI inactive, NOD2 RIPK2 PPI 44, PRMT1 inh 50, TLR9-MyD88 conf 27, BLA counter-1 inactive, TLR9 CHO tox inactive, NOD2-RIPK2 conf 60, BLA counter-2 58 and PRMT1 inh conf 50.
`CC1(C)CC1C(=O)Nc1ccc([N+](=O)[O-])cc1Br` (configuration not stated) gave TLR9-MyD88 block inactive, TLR4-MyD88 BLA inactive, rCAG binder inactive, ABHD5 PLIN5 PPI inactive, NOD2 RIPK2 PPI inactive and PRMT1 inh inactive.
`CC1=C(C(=O)O)N2C(=O)C(NC(=O)c3ccccc3Cl)C2SC1` (configuration not stated) gave TLR9-MyD88 block inactive, rCAG binder inactive, ABHD5 PLIN5 PPI inactive, NOD2 RIPK2 PPI inactive and PRMT1 inh inactive.
For O=C(Nc1ccccc1)c1nnsc1S(=O)c1ccc(Cl)cc1 (configuration not stated) the results were TLR9-MyD88 block 23, TLR4-MyD88 BLA inactive, rCAG binder inactive, ABHD5 PLIN5 PPI 34, NOD2 RIPK2 PPI 33, PRMT1 inh 81, TLR9-MyD88 conf 37, BLA counter-1 inactive, TLR9 CHO tox 97, ABHD5 PLIN5 conf 90, HNF4 counter 106, NOD2-RIPK2 conf 78, BLA counter-2 25 and PRMT1 inh conf 88.
For C[C@H](CO)N1C[C@H](C)[C@@H](CN(C)S(=O)(=O)c2ccc(Oc3ccccc3)nc2)OCc2cn(nn2)CCCC1=O the results were TLR9-MyD88 block inactive, rCAG binder inactive, ABHD5 PLIN5 PPI inactive, NOD2 RIPK2 PPI inactive and PRMT1 inh inactive.
`COc1ccc(Cn2c(O)c(/C=N/NC(=O)c3cccnc3)c3ccccc3c2=O)cc1` gave TLR9-MyD88 block 26, TLR4-MyD88 BLA inactive, rCAG binder 75, ABHD5 PLIN5 PPI inactive, NOD2 RIPK2 PPI inactive, PRMT1 inh inactive, TLR9-MyD88 conf inactive, BLA counter-1 inactive, TLR9 CHO tox inactive, rCAG binder conf 71, DNA CAG counter 33 and DNA CAG DR inactive.
`C#CCOCCOCCOCCNc1nc(N2CCN(C(=O)CCCCCCCCCCNC(=O)[C@H](CCCCN)n3cc(CCCC(=O)O)nn3)CC2)nc(N2CCN(C(=O)CCCCCCCCCCNC(=O)[C@H](CCCCN)n3cc(CCCC(=O)O)nn3)CC2)n1` gave TLR9-MyD88 block inactive, ABHD5 PLIN5 PPI inactive and NOD2 RIPK2 PPI inactive.
Screening CCc1nc2ccc(C(=O)Nc3cccc(OCC(=O)N(C)C)c3)cn2c1N(CCC(C)C)CCN(C)C returned rCAG binder inactive, ABHD5 PLIN5 PPI inactive, NOD2 RIPK2 PPI inactive and PRMT1 inh inactive.
O=C1CN(C(=O)c2cc([N+](=O)[O-])ccc2Cl)C(c2ccc(F)cc2)c2cc(F)ccc2N1 (configuration not stated) was read as TLR9-MyD88 block inactive, TLR4-MyD88 BLA inactive, rCAG binder inactive, ABHD5 PLIN5 PPI inactive, NOD2 RIPK2 PPI inactive and PRMT1 inh inactive.
Screening N#Cc1c([N+](=O)[O-])cc([N+](=O)[O-])cc1S(=O)(=O)Cc1ccccc1 returned TLR9-MyD88 block 46, rCAG binder inactive, ABHD5 PLIN5 PPI 36, NOD2 RIPK2 PPI 86, PRMT1 inh 72, TLR9-MyD88 conf 40, BLA counter-1 inactive, TLR9 CHO tox 98, ABHD5 PLIN5 conf 64, HNF4 counter 95, NOD2-RIPK2 conf 92, BLA counter-2 34 and PRMT1 inh conf 61.
`Cc1ccc(-n2sc3cc(F)ccc3c2=O)c(C)c1` gave TLR9-MyD88 block 30, rCAG binder inactive, ABHD5 PLIN5 PPI 66, NOD2 RIPK2 PPI 38, PRMT1 inh 92, TLR9-MyD88 conf inactive, BLA counter-1 inactive, TLR9 CHO tox 85, ABHD5 PLIN5 conf 63, HNF4 counter 116, NOD2-RIPK2 conf 26, BLA counter-2 15 and PRMT1 inh conf 81.
O=C1/C(=C\c2cc([N+](=O)[O-])ccc2O)SC(=S)N1Cc1ccc(Cl)cc1 was read as TLR9-MyD88 block 24, rCAG binder 54, ABHD5 PLIN5 PPI inactive, NOD2 RIPK2 PPI inactive, PRMT1 inh 26, TLR9-MyD88 conf inactive, BLA counter-1 inactive, TLR9 CHO tox inactive, rCAG binder conf 87, DNA CAG counter 74 and PRMT1 inh conf 33.
